Results on 13 compounds are retold here after PubChem BioAssay (NCI).

Test systems include NCI-H23 lung; NCI-H226 lung; NCI-H322M lung; HOP-62 NSCLC; NCI-H460 lung; HOP-92 NSCLC; NCI-H522 lung; A549/ATCC NSCLC; 786-0 renal; COLO 205 colon.
Holding throughout (experiment): NCI-60 one-dose screen, 48 h (100 = growth as untreated, 0 = no growth, -100 = all killed)
Common to all, as to settings: 10 µM unless noted

Each structure is given as a SMILES string. About 83,000 compounds went through this panel and 20% of them were active in at least one assay; those are over-represented in the sample as a whole.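 How to read the values: 0–100, growth inhibition (40 = 60% inhibited); 0, no net growth; -100 to 0, cell death (-40 = 40% of starting cells died; -100 = all dead).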 Values without a mark were called inactive. Activity calls are given as the source filed them. The calls were made as follows: active = growth percent below 10; inactive = the rest.

Regarding `Cc1cc(C)c2c(n1)sc1c(Nc3ccc(O)cc3)ncnc12`, the growth is 9.96% (active) in the experiment on NCI-H23 lung; 32.4% with NCI-H226 lung; 46.2% in the experiment on NCI-H322M lung; 18.5% with HOP-62 NSCLC; 10.1% in the experiment with NCI-H460 lung; 35.5% in the experiment on HOP-92 NSCLC. The growth with NCI-H522 lung is 32.4%; in the experiment with A549/ATCC NSCLC it was 26.7%; in the experiment with 786-0 renal it was 12.6%; in the experiment with COLO 205 colon it was 33%.
In the case of `[O-]/[N+](=C\c1ccccc1)CC1(O)CCCCC1`, the growth was 104% with NCI-H23 lung; 99.5% with NCI-H226 lung; 112% with NCI-H322M lung; 109% in the experiment on HOP-62 NSCLC; 103% in the experiment on NCI-H460 lung; 78% in the experiment with HOP-92 NSCLC. Further, the growth in the experiment on NCI-H522 lung was 93.7%; in the experiment with A549/ATCC NSCLC, 101%; in the experiment on 786-0 renal, 109%; with COLO 205 colon it was 117%.
Regarding `CN(C)c1ccc(Nc2c3ccccc3nc3ccccc23)cc1`, the growth is 16% with NCI-H23 lung; -38.3% (active) in the experiment on NCI-H226 lung; 15.5% in the experiment on NCI-H322M lung; 32.6% with HOP-62 NSCLC; -26.6% (active) in the experiment with NCI-H460 lung; -7.43% (active) in the experiment on HOP-92 NSCLC. The growth was 20.4% in the experiment on NCI-H522 lung, 14.2% in the experiment with A549/ATCC NSCLC, 9.08% (active) with 786-0 renal and -51.7% (active) in the experiment with COLO 205 colon.
`CNC(=O)c1cc(Oc2ccc(NC(=O)c3nc(S(C)(=O)=O)sc3-c3ccc(F)cc3)cc2)ccn1`: the growth with NCI-H23 lung was 94.8%; in the experiment on NCI-H226 lung it was 101%; in the experiment on NCI-H322M lung, 28.2%; in the experiment on HOP-62 NSCLC it was 94.9%; in the experiment on NCI-H460 lung, 84.7%; in the experiment on HOP-92 NSCLC it was 138%. The growth in the experiment on NCI-H522 lung is 53.4%; in the experiment on A549/ATCC NSCLC, 94.8%; in the experiment with 786-0 renal it was 98.3%; in the experiment with COLO 205 colon, 69.1%.
Regarding `COc1c(-c2cc(-c3ccc(C)o3)[nH]c(=O)n2)c(O)cc2occc12`, the growth with NCI-H23 lung is 68.8%; with NCI-H226 lung it was 67.3%; in the experiment with NCI-H322M lung, 90.7%; with HOP-62 NSCLC, 52.1%; in the experiment with NCI-H460 lung, 44.4%; in the experiment on HOP-92 NSCLC it was 67.3%. Besides, the growth was 36.1% in the experiment with NCI-H522 lung, 47.1% with A549/ATCC NSCLC, 93.9% in the experiment on 786-0 renal and 104% in the experiment with COLO 205 colon.
For `CCOc1cccc(/C=N/NC(=O)c2ccc(Nc3ccnc(C(F)(F)F)c3)cc2)c1O`, the growth is 28.2% in the experiment on NCI-H23 lung; -16.7% (active) in the experiment with NCI-H226 lung; 22.3% in the experiment on NCI-H322M lung; -9.17% (active) in the experiment on HOP-62 NSCLC; -3.48% (active) with NCI-H460 lung; 18.2% in the experiment with HOP-92 NSCLC. Also, the growth in the experiment with NCI-H522 lung was 2.45% (active); in the experiment with A549/ATCC NSCLC, 17.8%; with 786-0 renal it was 3.12% (active); with COLO 205 colon, -9.24% (active).
With `CCCCn1c(C)nc2ccc(Nc3nc(Cl)nc4nc[nH]c34)cc21`, the growth in the experiment with NCI-H23 lung is 75.3%; in the experiment on NCI-H226 lung it was 62.4%; in the experiment on NCI-H322M lung it was 82.5%; with HOP-62 NSCLC, 66.1%; with NCI-H460 lung it was 70.9%; with HOP-92 NSCLC, -11.2% (active). Moreover, the growth was 73.2% in the experiment on NCI-H522 lung, 81.4% in the experiment with A549/ATCC NSCLC, 55.4% in the experiment on 786-0 renal and 86.8% with COLO 205 colon.
For the compound `COc1ccc2[nH]c(C(=O)OCc3ccc4c(Br)cc(Br)c(O)c4n3)cc2c1`, the growth in the experiment on NCI-H23 lung was -62.4% (active); in the experiment on NCI-H226 lung, -64.7% (active); with NCI-H322M lung, 43.1%; with HOP-62 NSCLC it was 7.47% (active); in the experiment on NCI-H460 lung it was -75.1% (active); in the experiment on HOP-92 NSCLC, -59.8% (active). Also, the growth was -68% (active) with NCI-H522 lung, -10.2% (active) in the experiment with A549/ATCC NSCLC, -81.8% (active) in the experiment with 786-0 renal and -80.2% (active) with COLO 205 colon.
With `COC1=CC(c2ccc[nH]2)=N/C1=C\c1[nH]c(C)c(C(=O)CCCCCCCCC(=O)O[C@H]2CC[C@H]3C4CCc5cc(O)ccc5C4CC[C@]23C)c1C` (stereo not given in full), the growth was 40.3% in the experiment on NCI-H23 lung; 24.9% with NCI-H226 lung; 51.5% in the experiment on NCI-H322M lung; 50.7% with HOP-62 NSCLC; 14.9% in the experiment on NCI-H460 lung; -14.6% (active) in the experiment with HOP-92 NSCLC. Moreover, the growth in the experiment with NCI-H522 lung was 15%; in the experiment on A549/ATCC NSCLC, 4.12% (active); in the experiment on 786-0 renal, 19.9%; with COLO 205 colon it was 18.5%.
On to `COc1ccc(/C=c2\c(=O)n(-c3ccccc3)c3nn4c(n23)=NNC42CCCCC2)cc1`, for which the growth in the experiment with NCI-H23 lung was 92.7%; in the experiment on NCI-H226 lung, 75.8%; in the experiment on NCI-H322M lung, 96.3%; in the experiment on HOP-62 NSCLC, 87.7%; in the experiment on NCI-H460 lung, 101%; with HOP-92 NSCLC it was 94.1%. For the same compound, the growth is 90.3% in the experiment on NCI-H522 lung, 104% in the experiment on A549/ATCC NSCLC, 106% with 786-0 renal and 105% in the experiment with COLO 205 colon.
On to `CC(=O)c1cccc(Nc2ncnc3ccc(NC(=O)c4ccco4)cc23)c1`, for which the growth in the experiment on NCI-H23 lung is 88.7%; in the experiment on NCI-H226 lung it was 87.6%; with NCI-H322M lung, 102%; with HOP-62 NSCLC, 113%; in the experiment with NCI-H460 lung, 96.1%; in the experiment with HOP-92 NSCLC, 71.7%. In addition, the growth is 83.3% in the experiment on NCI-H522 lung, 90.4% in the experiment on A549/ATCC NSCLC, 89.5% in the experiment on 786-0 renal and 98.5% with COLO 205 colon.
`Cc1cccc(C(=O)O)n1`: the growth in the experiment on NCI-H23 lung was 123%; in the experiment with NCI-H226 lung, 93.9%; in the experiment with NCI-H322M lung, 108%; in the experiment on HOP-62 NSCLC it was 106%; in the experiment on NCI-H460 lung it was 105%; with HOP-92 NSCLC, 6.89% (active). Also, the growth with NCI-H522 lung is 90.8%; with A549/ATCC NSCLC, 102%; with 786-0 renal, 112%; in the experiment with COLO 205 colon, 114%.
In the case of `Cc1cc(NC(=O)c2ccc(N)cc2)ccc1N=Nc1ccc2cc(S(=O)(=O)O)cc(S(=O)(=O)O)c2c1`, the growth in the experiment with NCI-H23 lung is 103%; with NCI-H226 lung, 105%; in the experiment with NCI-H322M lung, 125%; in the experiment with HOP-62 NSCLC, 106%; in the experiment on NCI-H460 lung it was 117%; in the experiment on HOP-92 NSCLC it was 60.8%. Moreover, the growth with NCI-H522 lung was 129%; in the experiment with A549/ATCC NSCLC, 92.1%; in the experiment on 786-0 renal it was 112%; in the experiment on COLO 205 colon it was 109%.
